Measurements as given in the supplement of paper PMC7411054.
Where a name gives a salt, the structure may show the parent alone.

Experiments:
Assay in all cases: lowest phenotypically active concentration; higher = less potent
Conditions in all cases: treatment time: 24 h
[1] = tested on: A549-CANX-COX4
Outline: (§1)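 Two criteria together defined phenotypic activity: deviation and reproducibility. Deviation meant ≥3 of 4 wells beyond the 95th percentile of Euclidean distances in solvent control wells, and reproducibility meant a median replicate Pearson correlation above the 95th percentile of non-replicates. Wells had been treated for 24 h at 0.3, 1, 3 or 9 µM in fifteen gene-edited A549, HepG2 and WPMY1 reporter lines before live imaging.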

[2] = tested on: A549-TP53BP1-CLTA
Outline: as §1

[3] = tested on: WPMY1-ACTB-RAB5A
Outline: as §1

[4] = tested on: WPMY1-CANX-COX4
Outline: as §1

[5] = tested on: WPMY1-GM130-SQSTM1
Outline: as §1

[6] = tested on: WPMY1-TUBA1B-RELA
Outline: as §1

[7] = tested on: HepG2-CANX-COX4
Outline: as §1

[8] = tested on: HepG2-GM130-SQSTM1
Outline: as §1

[9] = tested on: WPMY1-TP53BP1-CLTA
Outline: as §1

[10] = tested on: HepG2-TUBA1B-RELA
Outline: as §1

Measured: lowest phenotypically active concentration

CN1CCc2cccc3c2[C@H]1Cc1ccc(O)c(O)c1-3 [r(-)-apomorphine]
9 µM: [1] | [2] | [3] | [4] | [6]
≤ 0.3 µM: [5]

O=S(=O)(c1cccc2c(O)nccc12)N1CCCNCC1 [HA 1100 hydrochloride]
≤ 0.3 µM: [7]
3 µM: [4] | [6]
9 µM: [1] | [2] | [8] | [3] | [5] | [9]

O=C(Nc1ccccc1)c1cc([N+](=O)[O-])ccc1Cl
9 µM: [1] | [4]

N#C/C(=C/c1ccc(O)c(O)c1)C(=O)NCCCCc1ccccc1
9 µM: [1] | [7] | [8] | [3] | [4] | [5] | [9] | [6]

Cc1cccc(C)c1OCC(=O)N[C@@H](Cc1ccccc1)[C@@H](O)C[C@H](Cc1ccccc1)NC(=O)[C@H](C(C)C)N1CCCNC1=O [lopinavir]
9 µM: [1] | [10] | [4]

C=C1C(=O)O[C@@H]2C=C(C)CCC=C(C)CC[C@@H]12 [Costunolide]
3 µM: [8]
9 µM: [1] | [7] | [3] | [5] | [9] | [6]

COc1cc2c(cc1NS(=O)(=O)c1ccc(Br)cc1C)n(C)c(=O)n2C
9 µM: [1] | [2] | [8]
3 µM: [7] | [10]

CC(C)C(=O)SCCCCCCC(=O)Nc1nc(-c2ccccc2)cs1
9 µM: [9]
3 µM: [7]
1 µM: [1] | [3] | [4] | [5] | [6]

Nc1nccc(-c2ccc3noc(-c4ccc(Cl)cc4)c3c2)n1 [PIM-1 Inhibitor 2]
9 µM: [1] | [2] | [3] | [4] | [5] | [9] | [6]

CC1(C)O[C@@H]2C[C@H]3[C@@H]4C[C@H](F)C5=CC(=O)C=C[C@]5(C)[C@@]4(F)[C@@H](O)C[C@]3(C)[C@]2(C(=O)CO)O1 [fluocinolone acetonide]
≤ 0.3 µM: [1] | [2] | [3]

Cc1nnc(-c2ccc3occ(-c4ccc(S(C)=O)cc4)c3c2)o1 (centres undefined)
9 µM: [1] | [2] | [7] | [8] | [3] | [4] | [5] | [9]
3 µM: [10]

CC(C)n1c(/C=C/[C@@H](O)C[C@@H](O)CC(=O)O)c(-c2ccc(F)cc2)c2ccccc21 [fluvastatin]
9 µM: [1] | [2] | [9]
1 µM: [8] | [3] | [5]
3 µM: [7] | [10] | [4] | [6]

CCCOc1ccc(CCc2nc3cc(-c4c(C)noc4C)ccc3n2CCN2CCOCC2)cc1
9 µM: [1] | [7]

CN(C)CC(=O)Nc1ccc2[nH]c(=O)c3ccccc3c2c1 [PJ 34 hydrochloride]
3 µM: [4]
9 µM: [1] | [7] | [8] | [10] | [3] | [5] | [6]

C=C1CC[C@@H]2[C@](C)(CO)[C@H](O)CC[C@@]2(C)[C@@H]1C/C=C1/C(=O)OC[C@H]1O [Andrographolide]
9 µM: [1] | [5] | [6]
3 µM: [7] | [10]
1 µM: [8]

C[C@@H](Nc1ncnc2[nH]c(-c3ccc(O)cc3)cc12)c1ccccc1 [PKI 166 hydrochloride]
9 µM: [7] | [10] | [3] | [6]
3 µM: [1] | [2] | [4] | [5] | [9]

COc1ccc(-c2cnc(-c3cccc4c3-c3ccccc3C4=O)o2)cc1
≤ 0.3 µM: [1] | [2] | [3] | [4] | [5] | [9] | [6]

Nc1ncnc2[nH]nc(Nc3ccc(F)cc3)c12
3 µM: [5]
9 µM: [1] | [8] | [10] | [3] | [4] | [9] | [6]

COc1cc(OC)c2cc(-c3ccncc3)cnc2c1 [DMPQ dihydrochloride]
9 µM: [2] | [7] | [4] | [9]

O=S(=O)(c1cccc2cnccc12)N1CCCNCC1 [fasudil]
3 µM: [7] | [8] | [3] | [4]
9 µM: [2] | [10] | [5] | [6]

NS(=O)(=O)c1nn2cc(-c3ccccc3)nc2s1
9 µM: [2] | [7] | [8] | [10] | [3] | [5] | [9] | [6]

COc1ccccc1OCCNCC(O)COc1cccc2[nH]c3ccccc3c12 (centres undefined) [Carvedilol]
3 µM: [5]
9 µM: [2] | [7] | [8] | [10] | [3] | [4] | [9] | [6]

COc1ccc(CCNCc2ccc(OCc3ccc(Cl)nc3)c(OC)c2)cc1OC [SBE 13 hydrochloride]
9 µM: [2] | [10] | [3] | [4] | [5] | [9] | [6]

CC(C)COCC(CN(Cc1ccccc1)c1ccccc1)N1CCCC1 (centres undefined) [bepridil]
9 µM: [2] | [7] | [8] | [10] | [4] | [5] | [9]

CCCS(=O)(=O)Nc1ccc(F)c(C(=O)c2c[nH]c3ncc(Cl)cc23)c1F
1 µM: [2] | [7]
9 µM: [10] | [5]
≤ 0.3 µM: [8]

CN1[C@@H]2CC[C@H]1C[C@@H](OC(c1ccccc1)c1ccccc1)C2 [benztropine]
9 µM: [2] | [7] | [10] | [4] | [5] | [6]

O=C(O)C[C@H](O)C[C@H](O)/C=C/c1c(C2CC2)nc2ccccc2c1-c1ccc(F)cc1 [Pitavastatin calcium]
≤ 0.3 µM: [3] | [5]
1 µM: [7] | [8] | [10] | [4] | [9] | [6]
9 µM: [2]

O=C(O)Cc1cccc(OCCCN(Cc2cccc(C(F)(F)F)c2Cl)CC(c2ccccc2)c2ccccc2)c1 [GW 3965 hydrochloride]
9 µM: [1] | [7] | [10]

CC(C)OC(=O)c1cc2c(OCC(O)CNC(C)(C)C)cccc2[nH]1 (centres undefined)
3 µM: [3]
9 µM: [2] | [10] | [4] | [5] | [9] | [6]

NC(=O)c1cccc(-c2cc(Nc3ccc(OC(F)(F)F)cc3)ncn2)c1
3 µM: [3]
9 µM: [2] | [8] | [5] | [9]

COc1c(C=O)c(O)cc2c1C(=O)c1ccccc1C2=O [Damnacanthal]
3 µM: [2] | [5]
9 µM: [8] | [3] | [4] | [9] | [6]

Cc1ccc(NC2=CC(=O)c3sc(C)nc3C2=O)cc1 [Ryuvidine]
3 µM: [8] | [4]
1 µM: [2] | [3] | [5] | [6]

COc1cc(N2CCC(N)CC2)ccc1Nc1ncc(Cl)c(-c2c[nH]c3ccccc23)n1
3 µM: [2] | [8]
1 µM: [7] | [10] | [3] | [4] | [5] | [6]
≤ 0.3 µM: [9]

COc1ccc(CNC(=O)Nc2ncc([N+](=O)[O-])s2)cc1
9 µM: [2] | [4] | [5] | [9]

O=C(O)[C@@H]1[C@H]2C[C@H]3c4[nH]c5ccccc5c4CCN3C[C@@H]2CC[C@@H]1O [Yohimbinic acid monohydrate]
9 µM: [2] | [3] | [4] | [5] | [9] | [6]

C[C@]1(O)C[C@@H](c2nc(-c3ccc4ccc(-c5ccccc5)nc4c3)c3c(N)nccn32)C1 [linsitinib]
9 µM: [2] | [7] | [8] | [10] | [3] | [4] | [5] | [9]

CNCCC(Oc1ccc(C(F)(F)F)cc1)c1ccccc1 (centres undefined) [fluoxetine]
3 µM: [10]
9 µM: [2] | [5]

COc1cc2ncnc(Nc3ccc(Cl)cc3F)c2cc1OC
3 µM: [2]

Cn1cc(C2=C(c3ccc(Cl)cc3Cl)C(=O)NC2=O)c2ccccc21
≤ 0.3 µM: [2] | [5] | [9]
1 µM: [8] | [4]

CSc1ccc2c(c1)N(CCC1CCCCN1C)c1ccccc1S2 (centres undefined) [thioridazine]
9 µM: [2] | [7] | [8] | [10] | [3] | [4] | [5] | [9] | [6]

CCCNCC(O)COc1ccccc1C(=O)CCc1ccccc1 (centres undefined) [propafenone]
9 µM: [2] | [10] | [3] | [4]
3 µM: [5] | [9]

Cc1cc(Nc2ccc(NC(=O)c3ccc(Nc4ccnc5ccccc45)cc3)cc2)nc(N)n1
3 µM: [10] | [3] | [9] | [6]
9 µM: [2]
1 µM: [8] | [5]

Cc1ccc(NC(=O)c2cccc(N(C)C)c2)cc1NC(=O)c1ccc(O)cc1
3 µM: [2]
9 µM: [3]

Clc1ccccc1C(c1ccccc1)(c1ccccc1)n1ccnc1 [Clotrimazole]
9 µM: [2] | [7] | [4] | [5]

C[C@H]1Oc2cc(cnc2N)-c2c(nn(C)c2C#N)CN(C)C(=O)c2ccc(F)cc21
3 µM: [2] | [7] | [8]
9 µM: [9]
≤ 0.3 µM: [10]

N#C/C(=C(/N)Sc1ccc(N)cc1)c1ccccc1C(F)(F)F
9 µM: [8] | [10] | [9]
3 µM: [7]
1 µM: [2]

O=C(NOCC1CC1)c1ccc(F)c(F)c1Nc1ccc(I)cc1Cl
≤ 0.3 µM: [2] | [8] | [10]
1 µM: [7]

CCCCOc1cc(C(=O)NCCN(CC)CC)c2ccccc2n1 [cinchocaine]
9 µM: [2] | [3]

Cc1noc(C)c1-c1ccc2c(c1)nc(CCc1ccc(OCCCN(C)C)cc1)n2CCN1CCOCC1
9 µM: [2] | [7] | [8] | [10] | [3] | [4] | [5] | [9] | [6]

CC/C(=C(\CC)c1ccc(O)c(CN(CC)CC)c1)c1ccc(O)c(CN(CC)CC)c1
1 µM: [2] | [8] | [10] | [3] | [4] | [5]
9 µM: [9] | [6]

Cc1noc(C)c1Cn1cc(C#N)c2cc(Oc3ccc(NC(=O)[C@@H]4CCCN4)cc3)ccc21
9 µM: [2] | [8] | [10] | [3] | [4] | [5] | [9] | [6]

COc1cc(NC(=O)c2cccc(-n3cc(NC(=O)Nc4cccc(C)c4)cn3)c2)cc(OC)c1OC
9 µM: [5] | [6]

O=C(NCCN1CCC(n2c(=O)[nH]c3ccccc32)CC1)c1cc2cc(F)ccc2[nH]1
9 µM: [7] | [8] | [10] | [3] | [4] | [5] | [9] | [6]

CNCCCN1c2ccccc2CCc2ccccc21 [desipramine]
9 µM: [10] | [3] | [5] | [6]

CC(CN1c2ccccc2Sc2ccccc21)N(C)C (centres undefined) [promethazine]
9 µM: [8] | [10] | [3] | [5] | [9] | [6]

Cc1cc(CS(=O)(=O)c2ccccc2)cc(OCc2ccc(CN3CCC[C@@H]3CO)cc2)c1 [PF 543 hydrochloride]
9 µM: [8] | [3]
